Measurements published in PubChem BioAssay (Tox21).
Inconclusive results are not listed. A number with no mark means an inactive call. The call rests on the fitted dose curve.

What follows are compounds tested against Beta-2 adrenergic receptor (Homo sapiens) (UniProt P07550) (assay: Adrenergic beta2 receptor (ADRB2) small molecule agonists, cell-based qHTS assay (AID 1963593)). Conditions: CHO-ADRB2 cells, cAMP HTRF, 30 min; series mostly up to 92.4 µM; activation: at the top concentration.
Description: National Center for Advancing Translational Sciences [NCATS]
Division of Preclinical Innovation [DPI]
U.S. Environmental Protection Agency [EPA]
National Institutes of Environmental Health Sciences [NIEHS]
National Toxicology Program [NTP]
U.S. Food and Drug Administration [FDA]
Beta adrenergic receptors (Beta-ARs) belong to the G-protein coupled receptor (GPCR) superfamily, includes three subtypes - beta1, beta2, and beta3. Beta1-AR is the predominant receptor subtype expressed in the heart, and beta2-AR is expressed in the kidney, lung, blood vessel and in the heart, and beta3 is found in the adipocytes. Beta1 and 2 ARs couple to Gs protein and elevate cyclic adenosine mono phosphate (cAMP), which activates protein kinase A and leads to the downstream signaling responsible for the physiological actions. Beta-AR agonists or antagonists are the most prescribed therapeutic agents for heart failure and asthma, and these were one of the first target receptors for the rational drug design. Tox21 10K compound library was screened using the cAMP-Gs dynamic assay (Cisbio Bioassays, Shelton, CT) to identify agonists/antagonists of the Gs-coupled human adrenergic, beta2 receptor (ADRB2) in the CHO-ADRB2 cell line (Codex BioSolutions, Inc. Gaithersburg, MD), which stably over-expresses ADRB2. The principle of cAMP-Gs dynamic assay is based on HTRF technology, which facilitates the fluorescence resonance energy transfer (FRET) between donor Europium cryptate and acceptor d2-labeled cAMP. The cAMP generated within cells competes with the red acceptor, d2-labled cAMP, for binding to the monoclonal anti-cAMP-cryptate (Europium donor). An increase in intracellular cAMP leads to the disruption of FRET signal, and the signal is inversely proportional to the cAMP concentration. Isoproterenol HCl (Sigma-Aldrich, St. Louis, MO) was used as a positive control in the screening.
Tox21 Assay Protocol Summary:
CHO-ADRB2 cells were dispensed at 1,000/well in 4uL assay medium into white/solid 1536-well plates (Greiner Bio-One North America Inc., Monroe, NC) using a Multidrop Combi dispenser (ThermoFisher Scientific, Waltham, MA). The assay plates were incubated at 37C and 5% CO2 for an overnight (18-20hr). Then positive control and test compounds dissolved in DMSO were transferred to the assay plates at 23nL using a Pintool station (Wako, San Diego, CA). Following the compound and positive control transfer, 1uL stimulation mix containing 100uM IBMX and 25uM Ro-20-1724 was added to each well of the assay plates using BioRAPTR Flying Reagent Dispenser (FRD, Beckman Coulter, Brea, CA). The assay plates were incubated at room temperature for 0.5hr. Then 2.5ul each d2-labled cAMP and anti-cAMP-cryptate solutions were added separately to each well of the assay plates using an FRD and the assay plates were incubated at room temperature for 1hr.
On the % scale 0 is the no-effect control and ±100 the full control effect.

Sequence of Beta-2 adrenergic receptor (Homo sapiens) (P07550 whole entry, looked up): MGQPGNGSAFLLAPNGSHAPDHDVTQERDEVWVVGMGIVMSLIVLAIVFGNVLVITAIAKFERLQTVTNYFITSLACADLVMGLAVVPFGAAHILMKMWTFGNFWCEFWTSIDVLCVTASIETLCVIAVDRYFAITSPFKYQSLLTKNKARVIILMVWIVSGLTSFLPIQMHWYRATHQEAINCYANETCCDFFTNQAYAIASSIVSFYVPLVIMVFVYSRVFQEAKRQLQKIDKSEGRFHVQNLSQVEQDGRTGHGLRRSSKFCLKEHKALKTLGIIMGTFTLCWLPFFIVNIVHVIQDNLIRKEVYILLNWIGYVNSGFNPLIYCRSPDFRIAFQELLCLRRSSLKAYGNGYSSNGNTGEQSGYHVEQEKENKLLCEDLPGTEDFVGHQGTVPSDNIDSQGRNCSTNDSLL

Compound | activation
CN(C)C(=O)Nc1ccccc1 | 0.65%
Cc1cc([N+](=O)[O-])ccc1N | -1.77%
CC(=O)Oc1ccc([N+](=O)[O-])cc1CCl | 11.9%
CCN(CC)CCOC(=O)C(c1ccccc1)C1CCCCC1 (stereo not given) | -27.6% [at 42.5 µM]
CCNC(=O)/C=C/c1cccc(Br)c1 | 6.53% [at 42.5 µM]
CCOC(=O)c1ccc(N(C)C)cc1 | 3.08%
C[Si](C)(C)O[Si](O)(O)O | -8.03%
Clc1ccc(Cn2c(CN3CCCC3)nc3ccccc32)cc1 | -17.7% [at 42.5 µM]
O=C1CC[C@@H](C(=O)O)N1 | 0.359% [at 42.5 µM]
O=C1CCCCCCCCCCCC(=O)OCCO1 | 0.871%
N[C@@H](CCC(=O)O)C(=O)O | 6.55%
c1ccc(-c2ccc(-c3ccccc3)cc2)cc1 | 7.35% [at 19 µM]
CCCCC(CC)C(=O)OCCOCCOCCOCCOC(=O)C(CC)CCCC (stereo not given) | 3.21%
CC(C)COC(=O)/C=C/c1ccccc1 | 13.9%
O=C(O)C(=O)Cc1ccccc1 | 5.66%
CCC1=C[C@@H]2CN(C1)Cc1c([nH]c3ccccc13)[C@@](C(=O)OC)(c1cc3c(cc1OC)N(C)[C@H]1[C@@](O)(C(=O)OC)[C@H](OC(C)=O)[C@]4(CC)C=CCN5CC[C@]31[C@@H]54)C2 | -0.346% [at 42.5 µM]
O=C1Cc2ccccc2N1c1c(Cl)cccc1Cl | 6.1%
O=C(O)c1ccc2cc(C(=O)O)ccc2c1 | -8.73%
Cn1cnc2c(=O)[nH]c(N)nc21 | 4.02%
CCCCCCOC(=O)c1ccc(O)cc1 | -10%

Compound | activation
CCOC(=O)/C=C(C)/C=C/C=C(C)/C=C/c1c(C)cc(OC)c(C)c1C | -8.71% [at 42.5 µM]
CCN(Cc1ccncc1)C(=O)C(CO)c1ccccc1 (stereo not given) | 8.03% [at 42.5 µM]
C=Cc1ccncc1 | -3.5%
COC(=O)C1=C(C)NC(C)=C(C(=O)OCCc2ccc(N3CCN(C(c4ccccc4)c4ccccc4)CC3)cc2)C1c1cccc([N+](=O)[O-])c1 (stereo not given) | 4.24% [at 42.5 µM]
O=S(=O)(c1cccc2cnccc12)N1CCCNCC1 | 15.3% [at 42.5 µM]
C=C(C)C(=O)OCCOCCOCCOCCOC(=O)C(=C)C | 5.55%
N#Cc1ccc(C(c2ccc(C#N)cc2)n2cncn2)cc1 | 8.95% [at 42.5 µM]
CCC(C)n1ncn(-c2ccc(N3CCN(c4ccc(OC[C@H]5CO[C@](Cn6cncn6)(c6ccc(Cl)cc6Cl)O5)cc4)CC3)cc2)c1=O (stereo not given in full) | 8.29% [at 42.5 µM]
O=C(O)COC(=O)Cc1ccccc1Nc1c(Cl)cccc1Cl | 4.28% [at 42.5 µM]
CC1(C)C(=O)N(Br)C(=O)N1Br | 10.2%
C=C1CCC2CC1C2(C)C (stereo not given) | 12%
CO/N=C(/C(=O)N[C@@H]1C(=O)N2C(C(=O)O)=C(Cn3nnc(C)n3)CS[C@H]12)c1csc(N)n1 | 13.1% [at 42.5 µM]
CC(C)O.CC(C)O.CCOC(=O)/C=C(\C)O.CCOC(=O)/C=C(\C)O.[Ti] | 9.03%
CC1CN(c2cc3c(cc2F)c(=O)c(C(=O)O)cn3-c2ccc(F)cc2F)CCN1 (stereo not given) | 1.31% [at 8.39 µM]
O=C(c1ccccc1)c1ccccc1 | -12.5% [at 42.5 µM]
CCNC(=O)NCc1cccc(Cl)c1 | 5.92% [at 42.5 µM]
COc1ccc(/C=C/c2cc(OC)cc(=O)o2)cc1 | -8.59% [at 42.5 µM]
O=C(Cl)c1ccc(Cl)cc1Cl | 6.38%
O=C(O)Cc1ccc(Cl)cc1Cl | 2.79%
Cc1onc(-c2ccccc2)c1-c1ccc(S(N)(=O)=O)cc1 | -53.2% [at 42.5 µM]
